{"source": "PubChem BioAssay AID602468", "about": "(The Scripps Research Institute Molecular Screening Center, 2012)", "system": "Neuro-2A", "test": "cysteine-reactive anti-target inhibition count, late-stage follow-up, selectivity assay for PME-1 inhibitor project, gel-based competitive ABPP, fluorescence, MBM, Neuro-2A (AID 602468)", "conditions": "MBM or Neuro-2A, in situ; series mostly up to 0.25 µM", "note": "Calls of active or inactive are those of the source. How the calls were made is not given here.", "data": [{"smiles": "CC[C@@]1(c2ccc(C)cc2)C(=O)N(C(=O)OC(C)C)N1C(=O)OC(C)C", "values": [{"measurement": "outcome", "result": "inactive"}]}]}
